The test relates to VDR:RXRa (NR concentration 270 nM, RXRa partner concentration 90 nM). Kind of test: PBM binding z-score (relative to random genomic background probes); higher = stronger binding; sequences stand for … in GC…GCGATTGACAGCGTAGAATGAAGG
As to the method:
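Protein-binding microarray (Agilent 4x180K custom design, double-stranded 60-nt probes: 5' GC cap, 34-nt variable region, 24-nt constant primer region; full probe sequence given). Purified or IVT nuclear receptor:RXRα heterodimers (3:1 NR:RXRα, mostly 270:90 nM) or homodimers were incubated for 1 h in PBS with 2% milk and no ligand, then detected with Alexa488 antibodies. Fluorescence from o1-orientation probes (~5 replicates averaged) was converted to z-scores against 500 random hg19 background probes. Variable regions are seed direct-repeat (DR0–DR5) sites, all their single-nucleotide variants and half-site ablations.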
Regarding AGTCAAAGTTCATCTAGGTAACGTTAGATATGCT, the PBM binding z-score amounted to 5.11. CCTATTAGGTGACCATAAGGGCAACCGAAGCTCG: the PBM binding z-score worked out at 0.646. With GATACAGGGTCAAGGACAGAGTACGCGTATTGAT, the PBM binding z-score worked out at 4.78. Then TCTGCTCGGTCAGTTGGTCAGCTAACGAGCTGCC, with -0.549; and CCTCGGAGGACAGAAGGTCACAGCTGTCCGCTTT, with 2.64. Then CGTCAAAGTTCAACTAAGGTAACCTAAAGCACGC, with 4.68; and ACGGACAGGTGAGTGAAGGTAACTCAGCTGGACG, with -0.381; and TTACCAAGGTGAGCTGAGGTCGTTAATCCAACTC, with 3.68. CCGAGTCGGTTATGGGGCATTCAGGCAACGGTGA gave a PBM binding z-score of -0.358. Sequence TTACCATGGTGAAGGTCGTTGATCCCTCTGTAGA displayed a PBM binding z-score of 0.949. Then ACAGACAGGTGAGTGAAGGTAACTAAGCTGGACG, with -0.372; and AGGCAAAGTTCAGGACGAGGTAACGTAAAGCACG, with 2.67. Then AGAAGGAGGTTAAGATCAGGGAAACAGAATACAT, with 0.978; and TCTTGTAGATCAATAGAGGTTCAGAAAGTGCGCT, with 1.65. Then GCGACTGGGACATCAGCAGGTTACCATAACTTAA, with -0.302; and CTACCAAGGTGAACAAGGTCGTTAATTACTATTC, with 6.04; and CGAGCTAGGTCATTGACAGGACAGTGAATAGTAA, with 2.04. Take TAGCCTAGGTCATCGGCCAGTATACCACGCGAAC: the PBM binding z-score came out at 2.15.

Consider CGAACTAGGTCAAGGACAGTGATTCTCCGCACGC, for which the PBM binding z-score was 1.48. Next, TAGCCTAGGTCATGGGACAGTATACCACGCGAAC: 2.17; GCTAGCAGGCCATTTGGGTCGCTCAATGACGGGC: -0.563; ACAGACAGGTGAGTGAAGGTAACTCATCTGGACG: -0.347. Next, TCTGGTAGGTCAGTTGGTCAGCTAACGAGCTGCC: 0.483. For TAGTCTAGGTCATGCGGGCCAGTATAGTGTCGGC, the PBM binding z-score was 2.86. Then ATCTCTAGGTAGGACTCAGTTCAGTGAAGAACGC, with 0.756; and CGAACGAGGGCATGAATTGATAGCAAATGCCGAT, with 0.33; and AGAATGAGTTTATACGTAGATCAGGGAAGAAAGT, with 1.71. Next, GGAACGAGGGCAAGGTGATAGCAGAGTTTGATGG: 0.867; AGAATGAGGTTAAGATCAGGCAAACAGAATACAT: 1.23; TCATATAGGTAAACAGGTGAAAGACCGTAAGTTA: 1.05. Then AGAACGAGGGCAATGAGTTGAAAGCACGGGTGGC, with 5.39; and CGTCAAAGTTCAACTAAGCTAACGTAAAGCACGC, with 4.35. In turn, CTTACTGGGCCACGAAAGGTCATTGATTCAGTGA showed a PBM binding z-score of 4.64. Then TCGAGTAGGTTAGTGGGGGCATTCAGCCAACATA, with 5.48.

CGTCAAAGTTCCAGGTAACGTAACAGAAAGCAGC showed a PBM binding z-score of -0.14. Next, ATAAGTAGGTTACATCCGGGTCATTCAGGCTATG: 4.06. Next, TCTAACAGGCCAGAGGGTCACTCAAGAGGTACGG: 1.76; GCTTGAAGATCAAGGTTAAGAAAGACTAAGCTAA: 0.0982. Next, AATACAGGGTCATCGTAGGCGAGAGTACGCACAG: 5.01; TCTAGCAGGCCAGAGGCTCACTCAAGAGGTACGG: -0.485.
